# From PubChem BioAssay
# NIH3T3 tox = cytotoxic compounds in NIH 3T3 cells | Potency, µM (doses to about 96.7 µM), for inactives: at the highest dose activity change, negative = cytotoxicity, actives largely listed as inhibitors | 4.3% of 94,000 active | NIH 3T3 viability, CellTiter-Glo ATP luminescence, 48-72 h; further: potency means the concentration at half of the fitted maximal effect; nearly all actives have a fitted effect of over 55% in size
#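 NIH 3T3 cells at 400 cells/well received 23 nL of compound by pintool and were incubated 48 or 72 h at 37 °C. Viability was read as ATP-coupled CellTiter-Glo luminescence.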
# SNCA viab count = counter-screen for SNCA expression inhibitors: cell viability | HEK-293-SNCA-luc viability, GF-AFC fluorescence, 24 h | Potency, µM (highest dose often 57.1 µM), for inactives: at the highest dose activity change, negative = cytotoxicity, most hits filed as cytotoxic | 0.12% of 150,000 active;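 further: potency means the concentration at half of the fitted maximal effect; 0% = DMSO-treated cells and -100% = medium-only wells without cells; nearly all actives have a fitted effect of over 30% in size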
#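 HEK-293-SNCA-luc cells (1500/well) plated 24 h, then exposed 24 h to a dilution series; GF-AFC added 30 min at 37C, fluorescence 405/540 nm; normalised to medium-only and DMSO wells, Hill fit.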
# SNCA expr inhib = SNCA gene expression inhibition | HEK-293 SNCA-luciferase knock-in, luminescence, 24 h | Potency, µM (highest dose often 57.2 µM), for the others: at the top dose activity change, negative = inhibition, hits mostly inhibitors | 0.17% of 140,000 active;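 further: potency means the concentration at half of the fitted maximal effect; plate controls were DMSO cells for no effect and cell-free wells for full effect; nearly all actives have a fitted effect of over 45% in size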
# HEK cytotox = kills HEK 293 cells. HEK 293 viability, ATP luminescence (CellTiter-Glo), 48-72 h. Potency, µM (titrated, usually from 115 µM), without a hit: at the top dose activity change, negative = cytotoxicity, hits mostly inhibitors. 6.6% of 94,000 active; further: potency means the concentration at half of the fitted maximal effect; nearly all actives have a fitted effect of over 60% in size
#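 ATP-coupled CellTiter-Glo luminescence served as viability read-out, recorded 10 min after reagent addition at room temperature. HEK 293 cells, 250 cells/well, had been incubated with pintool-transferred compound for 48 or 72 hr at 37 degree Celsius.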
# FLuc inh = Photinus pyralis luciferase inhibition; AID 1347043; Potency, µM (doses to about 115 µM), actives largely listed as inhibitors; purified P. pyralis luciferase, luminescence, biochemical; 2.5% of 76,000 active; P08659; further: potency means the concentration at half of the fitted maximal effect; nearly all actives have a fitted effect of over 65% in size
# Target sequence (P08659 whole entry, looked up): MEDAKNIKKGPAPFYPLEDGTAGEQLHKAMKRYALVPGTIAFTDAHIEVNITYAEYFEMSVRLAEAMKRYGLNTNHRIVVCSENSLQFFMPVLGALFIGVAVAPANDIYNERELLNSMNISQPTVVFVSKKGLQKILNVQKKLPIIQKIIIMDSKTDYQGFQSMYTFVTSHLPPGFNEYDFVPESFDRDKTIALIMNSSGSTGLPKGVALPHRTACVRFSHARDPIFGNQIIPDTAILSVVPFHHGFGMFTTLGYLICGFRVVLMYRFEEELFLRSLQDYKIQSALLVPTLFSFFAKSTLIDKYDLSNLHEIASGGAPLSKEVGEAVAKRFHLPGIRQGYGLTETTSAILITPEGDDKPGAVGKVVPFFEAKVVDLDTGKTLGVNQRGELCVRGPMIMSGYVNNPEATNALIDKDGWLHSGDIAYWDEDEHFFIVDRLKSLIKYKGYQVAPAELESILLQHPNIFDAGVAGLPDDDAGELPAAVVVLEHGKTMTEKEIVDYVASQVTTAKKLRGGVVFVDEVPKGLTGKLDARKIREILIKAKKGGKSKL
#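 FLuc 10nM, D-luciferin 10uM, ATP 10uM, Mg acetate 10mM, Tris acetate pH 7.5, Tween/BSA; cpd qHTS; enzyme added last; CCD luminescence.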
# IP6K1 inh = blocks human inositol hexakisphosphate kinase 1; activity change, % (series mostly up to about 58 µM); IP6K1 kinase, ADP-Glo luminescence, 2 h; stronger effect = lower value; 0.81% of 140,000 active; in the data active means activity change below about -25%
#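 ADP-Glo luminescence measures ADP made by human IP6K1 during a 2 h RT reaction with ATP/IP6 (mix at 1.3 mM/130 uM); top library doses 57.5 and 19.1 uM final.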
# The depositor's hits bear a star; i = inactive; ? = inconclusive; / = no result given; [ ] = another dose, or the depositor's remark. This is a sample that favours compounds with a hit; in the whole collection about 7.3% have one here. Unless noted, the call rests on the fitted dose curve; in most records, active means well fitted curve in the direction sought with a large enough effect; inconclusive means small, poorly fitted or top-dose-only effect, or another doubt; inactive means no such curve, though single readings can be large; an effect the other way counts as inactive or inconclusive. Unless noted, on the % scale 0 is the no-effect control and ±100 the full control effect.
SMILES,NIH3T3 tox,SNCA viab count,SNCA expr inhib,HEK cytotox,FLuc inh,IP6K1 inh
COc1ccc(Cl)cc1-c1ncc2c(n1)OCCN(c1ccccc1)C2=O,40µM*,-7%[87.6 µM],-6%[87.6 µM],4%[172 µM],?,11
COc1cc(-c2nccc3c(=O)cc(N4CCOCC4)oc23)ccn1,?,-6%[87.6 µM],7%[87.6 µM],-15%[172 µM],i,-24
Fc1ccccc1-c1nnc([C@H]2CCN(Cc3cccc(OC(F)(F)F)c3)C2)o1,?,1%[87.6 µM],?,112µM*,i,-2
CCOc1ccc(-c2cc3c(=O)n(CC(O)c4ccc(C(C)C)cc4)ccn3n2)cc1 (configuration not stated),-15%,4%,32%,6%,i,-6
COCCN1C(=O)CCc2cc(NC(=O)c3ccc(C)c(C)c3)ccc21,?,7%,102%,?,?,6
CCc1cn(C[C@H](NCCC(C)C)C(=O)O)c(=O)[nH]c1=O,i,-9%[87.6 µM],13%[87.6 µM],i,i,18
COC(=O)[C@@H]1Cc2c([nH]c3ccccc23)[C@H]2C[C@H](NCCO)C[C@@H](c3ccccc3)N21,45µM*,-11%[87.6 µM],-18%[87.6 µM],?,?,6
COc1cc(CN2C[C@@H](CO)[C@H](C(=O)NC3CC3)C2)ccc1F,-5%,2%,6%,i,i,9
COCCN1Cc2ccc(NCc3ccccc3)nc2C(C)(C(=O)NCc2ccccc2)C1 (configuration not stated),45µM*,8%,-21%,50µM*,i,7
CC1=C(C(=O)Nc2ccccc2)C(c2cc(C)ccc2C)N2C(CC(=O)NC(C)C)=CSC2=N1 (configuration not stated),?,-1%,?,40µM*,i,8
CC(=O)Nc1ncc([N+](=O)[O-])s1,/,13%[23.9 µM],-42%[25.6 µM],/,/,9
O=C(CCc1ccccc1)N1CCC2(CC1)NC(=O)N(c1cccc(F)c1)N2,?,-4%,-10%,?,i,6
CCC(=O)N1CCCN(Cc2ccc3c(c2)OCO3)c2ccccc21,?,-8%,?,45µM*,i,0
Cc1cc2cc(-c3c(C)noc3C)nc(-c3ccc(CO)cc3)c2o1,28µM*,4%[87.6 µM],63%[87.6 µM],?,i,-18
COc1cccc(CN2CCCOCCNC(=O)[C@@H]3CCCC[C@@H]32)c1OC,-7%,-12%,2%,?,i,8
CN(C)c1cccc(-c2nc(N3CCOCC3)cc3c2CN(Cc2cnn(C)c2)C3=O)c1,45µM*,-9%[87.6 µM],-6%[87.6 µM],?,i,10
CCc1ccccc1NC(=O)Cn1ccn2nc3c(c2c1=O)CCCC3,?,3%,-36%,?,i,-4
Cc1ccc(-n2c(C3CCN(C(=O)c4ccc(C#N)cc4)CC3)n[nH]c2=O)cc1,35µM*,-10%,7%,-12%,i,-19
O=C1c2c(nc(COc3ccc4c(c3)OCO4)n2Cc2ccccc2)NCCN1CC1CCOCC1,-27%,-1%,-13%,?,i,-8
CNC(=O)[C@@H](C1CCCCC1)N1CCC[C@H]1C(=O)N1CCN(CCOC)CC1,-10%,-4%,-18%,-12%,i,6
CC(C)CN1C(=O)CCc2cc(NC(=O)c3ccc(N(C)C)cc3)ccc21,?,?,-26%,28µM*,?,8
COc1ccc(-n2cc(-c3ccnc(N(C)Cc4cnccn4)n3)cn2)cc1,?,0%,63%,?,?,61
Cc1nn(-c2ccccc2)c2c1C(C)N(C1CCCN(C(=O)c3ccc(C(F)(F)F)cc3)C1)C2=O (configuration not stated),?,/,/,?,/,13
CC(C)OCCCNC(=O)CC1=C2CCCCC2N(C(C)C)C1=O (configuration not stated),-8%,3%,4%,i,i,26
Cc1ccc(NC(=O)Cn2c(C)cc3nc4n(c(=O)c32)CCC4)cc1Cl,?,0%,-2%,?,i,-8
SMILES,NIH3T3 tox,SNCA viab count,SNCA expr inhib,HEK cytotox,FLuc inh,IP6K1 inh
Cc1cc(C)cc(C(=O)N2CCC(Cc3nc(-c4ccccc4)no3)CC2)c1,?,7%,-5%,?,i,7
O=C1COc2ccc(OCc3ccccc3)nc2CN1Cc1ccc(F)cc1,?,-7%[87.6 µM],?,?,?,-3
COc1ccc(OCC2CC3(CCCCC3)CN2C(=O)Cc2cccc(F)c2)cc1 (configuration not stated),40µM*,-7%,-18%,40µM*,/,11
CCC1=C(C(=O)OC)C(c2ccccc2F)N2C(CC(=O)N3CCC(C)CC3)=CSC2=N1 (configuration not stated),?,-19%,-2%,?,i,-2
Cc1ccc(CN2CCC3(CC2)C(=O)NCN3Cc2ccc(Cl)cc2)cc1,-26%,0%,10%,?,i,6
O=C(Cc1ccc(OC(F)(F)F)cc1)N1CCC(c2n[nH]c(=O)n2-c2ccccc2)CC1,?,2%,-1%,4%,i,-1
OC(c1cccc(C(F)(F)F)c1)c1nc(Nc2ccc(F)cc2F)n[nH]1 (configuration not stated),71µM*,-21%[87.6 µM],?,79µM*,i,-3
O=C(NCCCc1ccccc1)c1cccc2c1CCN2C(=O)C1CC1,?,0%,10%,?,i,0
N#Cc1cccc(NC(=O)N2CCC[C@@H](O)[C@H](NC(=O)c3ccc(OCc4ccc(F)cc4)cc3)C2)c1,?,?,?,?,i,11
COc1ccc(-c2noc(-c3nc(-c4ccc(OC)c(OC)c4)no3)n2)cc1OC,i,3%,18%,-1%,i,-9
Cc1ccccc1-n1nc(C)c(CCC(=O)N(C)C(C)C)c1Oc1ccccc1F,?,1%,-25%,45µM*,i,24
Cc1ccc(-n2cc(CN(C)C(C)C(=O)N(C)C)c(-c3cccc(C)c3)n2)cc1 (configuration not stated),?,-6%,-15%,?,i,-8
CCN1c2cc(C(=O)Nc3ccc(C(C)C)cc3)ccc2C(=O)N2CCCCC21 (configuration not stated),?,-3%[12.5 µM],?,18µM*,?,6
O=c1cc(N2CCOCC2)oc2c(-c3ccccc3F)nccc12,8.9µM*,?,-3%[87.6 µM],?,i,-21
CN(C)c1ccc(-c2nnc([C@H]3CCN(CC4CCCCC4)C3)o2)cc1,?,0%[87.6 µM],-4%[87.6 µM],100µM*,?,3
COc1ccccc1-c1ccc(CN2CCC(NC(=O)Nc3ccccc3F)C2)cc1 (configuration not stated),16µM*,/,/,28µM*,/,2
